{"source": "PubChem BioAssay (NCI)", "note": "This is part of a sample that, as a whole, favours compounds with a hit. Of some 83,000 tested, about 20% had one in any assay.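 In brief: 96-well plates, 48 h treatment, single concentration, percent growth endpoint.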 Unmarked numbers belong to inactive results. Calls of active or inactive are those of the source."}
{"tested_on": "OVCAR-5 ovarian", "experiment": "NCI-60 one-dose screen, 48 h (100 = growth as untreated, 0 = no growth, -100 = all killed)", "conditions": "10 µM", "description": "Growth inhibition of the OVCAR-5 human tumor cell line is measured as a screen for anti-cancer activity. Cells are grown in 96 well plates and exposed to the test compound for 48 hours. Compounds are tested at a single concentration, which is 10^-5 M for most compounds. The reported endpoint is percent growth (GI% or GIPRCNT), where numbers from 0 - 100% represent growth inhibition, and numbers from -100% - 0 represent cell death. For example, a value of 40 represents 60% growth inhibition. A value of 0 means no net growth occurred over the course of the experiment. A value of -40 indicates 40% of cells at the beginning of the experiment died by the end of the experiment. A value of -100 means all cells are dead at the end of the experiment.\nNCI-60 Human Tumor Cell Lines Screen was performed using the standard one-dose NCI protocol, which is described in more detail at https://dtp.cancer.gov/discovery_development/nci-60/default.htm.\nCompounds with GIPRCNT values below 10 were considered active. Activity score was based on GIPRCNT using the following formula: […]\nScore is 0 for GIPRCNT values of 100 or above, 50 for GIPRCNT values of 0, and 100 for GIPRCNT values of -100."}
{"compound": "O=C(/C=C/c1cccc(Br)c1)c1nc2ccccc2n1Cc1ccc(F)cc1", "growth": "53.7%"}
{"compound": "O=C(NCCCCC(c1ccc(F)cc1)c1ccc(F)cc1)Nc1ccc([N+](=O)[O-])c(C(F)(F)F)c1", "growth": "11.8%"}
{"compound": "CC1=C(COCCOC(=O)c2ccc(S(=O)(=O)F)cc2)C2=C(C)C3(CC3)[C@@](C)(O)C(=O)C2=C1", "growth": "-43.7% (active)"}
{"compound": "COc1cc(OC)c(/C=C/C(=O)c2nc3ccccc3n2Cc2ccc(F)cc2)c(OC)c1", "growth": "112%"}
{"compound": "C=CC[Se]C(=O)c1cncc(C(=O)[Se]CC=C)c1", "growth": "-86.6% (active)"}
{"compound": "C[C@H]1[C@H](OC(=O)CCC(=O)N(CCCc2cn(-c3ccc(CN4CCOCC4)cc3)nn2)CCNc2ccnc3cc(Cl)ccc23)O[C@@H]2OC3(C)CC[C@H]4[C@H](C)CC[C@@H]1[C@@]24OO3", "growth": "42.1%"}
{"compound": "COC(=O)C[C@](O)(CCC(C)C)C(=O)O[C@H]1C(OC)=C[C@@]23CCCN2CCc2cc4c(cc2[C@@H]13)OCO4", "growth": "-20.4% (active)"}
{"compound": "O=C(NC([Se])=NC1CCCCC1)c1ccc2c(c1)OCO2", "growth": "72%"}
{"compound": "Cc1c2oc3c(C)ccc(C(=O)N[C@@H]4C(=O)N[C@H](C(C)C)C(=O)N5CCC[C@H]5C(=O)N(C)CC(=O)N(C)[C@@H](C(C)C)C(=O)OC4C)c3nc-2c(C(=O)N[C@@H]2C(=O)N[C@H](C(C)C)C(=O)N3CC(=O)C[C@H]3C(=O)N(C)CC(=O)N(C)[C@@H](C(C)C)C(=O)OC2C)c(N)c1=O", "note": "(stereo not given in full)", "growth": "5.55% (active)"}
{"compound": "COc1ccc(/C=C/C(=O)c2nc3ccccc3n2Cc2ccc(Br)cc2)cc1", "growth": "89.6%"}
{"compound": "COCCOCCOCCOc1ccc(-n2cc(CCCN(CCNc3ccnc4cc(Cl)ccc34)C(=O)CCC(=O)O[C@@H]3O[C@@H]4OC5(C)CC[C@H]6[C@H](C)CC[C@@H]([C@H]3C)[C@@]46OO5)nn2)cc1", "growth": "52.2%"}
{"compound": "O=C(/C=C/c1ccccc1)c1nc2ccccc2n1Cc1ccc(Br)cc1", "growth": "-62.3% (active)"}
{"compound": "COC(=O)C[C@](O)(CCC(C)C)C(=O)O[C@@H]1C(OC)=C[C@]23CCCN2CCc2cc4c(cc2[C@H]13)OCO4", "growth": "-35.9% (active)"}
{"compound": "N#C[Se]CC(=O)Nc1cccc(C(F)(F)F)c1", "growth": "-36.7% (active)"}
{"compound": "CCOP(=O)(OCC)C(NC(C)=O)C(=O)SCCN", "note": "(stereo not given)", "growth": "104%"}
{"compound": "O=C(/C=C/c1ccc(Cl)cc1Cl)c1nc2ccccc2n1Cc1ccc(F)cc1", "growth": "67.3%"}
{"compound": "COc1ccc(OC)c(/C=C/C(=O)c2nc3ccccc3n2Cc2ccc(F)cc2)c1", "growth": "-43% (active)"}
{"compound": "CCOC(=O)C1=C(Nc2ccccc2)C(=O)OC12C(=O)Nc1ccccc12", "note": "(stereo not given)", "growth": "103%"}
{"compound": "O=C(/C=C/c1ccc(Cl)cc1)c1nc2ccccc2n1Cc1ccc(F)cc1", "growth": "19.1%"}
{"compound": "CC1=C(C=O)C2=C(C)C3(CC3)[C@@](C)(O)C(=O)C2=C1", "growth": "36.7%"}
{"compound": "C#CC[Se]C(=O)c1ccc(C(=O)[Se]CC#C)s1", "growth": "81.3%"}
{"compound": "C[C@H]1[C@@H](CC(=O)N[C@@H](Cc2coc3ccccc23)B(O)O)O[C@@H]2OC3(C)CC[C@H]4[C@H](C)CC[C@@H]1[C@@]24OO3", "growth": "-57.1% (active)"}
{"compound": "C=CCN=C([Se])NC(=O)c1ccc2c(c1)OCO2", "growth": "117%"}
{"compound": "CC(=O)Oc1ccccc1C(=O)[Se]C(=NC(C)C)NC(C)C", "growth": "-66.5% (active)"}
{"compound": "O=C(/C=C/c1ccc(F)cc1)c1nc2ccccc2n1Cc1ccc(F)cc1", "growth": "-7.92% (active)"}
{"compound": "O=C(/C=C/c1ccc(F)cc1)c1nc2ccccc2n1Cc1ccc(Br)cc1", "growth": "-55.1% (active)"}
{"compound": "C=CC[Se]C(=O)c1ccc(C(=O)[Se]CC=C)s1", "growth": "-61.8% (active)"}
{"compound": "COC(=O)CCn1c(-c2ccc(-n3cc(-c4ccc(O[C@H]5O[C@@H]6OC7(C)CC[C@H]8[C@H](C)CC[C@@H]([C@H]5C)[C@@]68OO7)cc4)nn3)cc2)nc2ccccc21", "growth": "36.6%"}
{"compound": "C[C@H]1[C@H](OC(=O)CCC(=O)N(CCCc2cn(-c3ccc([N+](=O)[O-])cc3)nn2)CCNc2ccnc3cc(Cl)ccc23)O[C@@H]2OC3(C)CC[C@H]4[C@H](C)CC[C@@H]1[C@@]24OO3", "growth": "54.3%"}
{"compound": "CCOP(=O)(CC(F)(F)C(F)(F)F)OCC", "growth": "50.7%"}
{"compound": "O=C(/C=C/c1ccc(Br)cc1)c1nc2ccccc2n1Cc1ccc(Br)cc1", "growth": "-43.4% (active)"}
{"compound": "COP(=O)(CC(F)(F)C(F)(F)F)OC", "growth": "68.9%"}
{"compound": "C[C@H]1[C@H](OC(=O)CCC(=O)N(CCCc2cn(-c3ccc(C#N)cc3)nn2)CCNc2ccnc3cc(Cl)ccc23)O[C@@H]2OC3(C)CC[C@H]4[C@H](C)CC[C@@H]1[C@@]24OO3", "growth": "54.5%"}
{"compound": "C[C@H]1[C@@H](Oc2ccc(-c3cn(-c4ccnc5cc(Cl)ccc45)nn3)cc2)O[C@@H]2OC3(C)CC[C@H]4[C@H](C)CC[C@@H]1[C@@]24OO3", "growth": "19.2%"}
{"compound": "CC[C@]12C=CCN3CC[C@@]4(c5ccc(OC)cc5N(C)[C@H]4[C@@](O)(C(=O)OC)[C@@H]1OC(=O)CCCC[P+](c1ccc(C)cc1)(c1ccc(C)cc1)c1ccc(C)cc1)[C@@H]32", "growth": "-96% (active)"}
{"compound": "CC(C)N=C([Se])NC(=O)c1cccs1", "growth": "-22.6% (active)"}
{"compound": "CC(=O)Oc1ccccc1C(=O)NC([Se])=NC1CCCCC1", "growth": "-30.3% (active)"}
{"compound": "C#CC[Se]C(=O)c1ccc2n[se]nc2c1", "growth": "75.7%"}
{"compound": "CC(C)N=C([Se])NC(=O)c1ccccc1", "growth": "-55.9% (active)"}
{"compound": "CC(=C\\C(=O)Oc1ccc2c3c1OC1C(O)CCC4(O)C(C2)N(CC2CCC2)CCC314)/C=C1\\CCCc2ccccc21", "note": "(stereo not given)", "growth": "72.1%"}
